In PubChem BioAssay AID628 (Vanderbilt High Throughput Screening Facility, 2007):
About 2,200 (3.4%) of roughly 64,000 compounds were called active.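 How the source made its calls: active means calcium fluorescence response, raw or row-and-column corrected B-score, differing from the plate sample mean either way at a set confidence level, mostly lower; inactive means the rest.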 The sample as a whole holds a higher share of actives than the screen did.

What follows are molecules tested against Muscarinic acetylcholine receptor M1 (Rattus norvegicus) (UniProt P08482) (assay: blocks the rat M1 muscarinic receptor response to acetylcholine (AID 628)). Details: CHO-M1 cells, Fluo-4 calcium, ACh EC80 antagonist mode; at 10 µM; hits give low values.
Sequence of Muscarinic acetylcholine receptor M1 (Rattus norvegicus) (P08482 whole entry, looked up): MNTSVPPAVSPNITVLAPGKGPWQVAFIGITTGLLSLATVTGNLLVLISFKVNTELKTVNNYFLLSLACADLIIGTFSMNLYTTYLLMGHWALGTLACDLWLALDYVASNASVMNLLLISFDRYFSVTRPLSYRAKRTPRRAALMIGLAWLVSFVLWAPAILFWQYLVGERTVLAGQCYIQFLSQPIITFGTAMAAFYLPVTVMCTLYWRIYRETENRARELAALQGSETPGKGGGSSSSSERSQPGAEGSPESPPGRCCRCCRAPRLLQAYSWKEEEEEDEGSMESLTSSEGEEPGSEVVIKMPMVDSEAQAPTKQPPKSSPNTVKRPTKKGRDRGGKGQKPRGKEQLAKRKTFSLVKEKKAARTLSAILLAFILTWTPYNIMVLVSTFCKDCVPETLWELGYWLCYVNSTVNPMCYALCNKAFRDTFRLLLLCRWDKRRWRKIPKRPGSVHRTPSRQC

Compound	B-score
CNP1(NC)=Nc2nn(-c3ccccc3)c(N)c2C(c2ccccc2)=N1	0.00862 (inactive)
CC(C)c1ccc(O)c(CN2CCN(c3ccccc3)CC2)c1	0.336 (inactive)
c1ccc(C2NCc3ccccc3-n3cccc32)cc1 (stereo not given)	-0.457 (inactive)
Cc1nc2nc(C)c(CCC(=O)N3CCC4(CC3)OCCO4)c(C)n2n1	0.0167 (inactive)
COc1ccc(CN2CCN(c3ccccc3F)CC2)c(OC)c1	-2.11 (active)
CC(=NCc1ccc2c(c1)OCO2)c1c(O)[nH]c(=O)[nH]c1=O	0.0855 (inactive)
CCOC(=O)CC1=C(C(=O)OCC)C2(C(=O)N1)C(C(=O)OC)=C(N)Oc1ccccc12 (stereo not given)	0.186 (inactive)
Cc1ccc(C)c(NC2=NCCCS2)c1	-1.64 (inactive)
CCOC(=O)c1c(C)c(C(=O)N2CCC3(CC2)OCCO3)c(C)n1CC	0.059 (inactive)
CCOC(=O)c1c(N)n(Cc2ccccc2)c2nc3ccccc3nc12	0.91 (inactive)
CSC1=NP(=S)(SC)N(C)c2nc3n(c21)CCC3 (stereo not given)	-0.101 (inactive)
COc1ccccc1CN1CCN(C(=O)Cc2ccccc2)CC1	0.441 (inactive)
CC12CN3CC(C)(CN(C1)C3c1cccs1)C2 (stereo not given)	-0.259 (inactive)
CC[N+]1(C)CCCC(OC(=O)C(O)(c2ccccc2)c2ccccc2)C1 (stereo not given)	-11.4 (active)
COc1ccc(C2NCc3ccc4c(c3-n3cccc32)OCO4)cc1OC (stereo not given)	-4.39 (active)
C[N+]12CN3CN(CN(C3)C1)C2	0.464 (inactive)
CCN(CC)P(=O)(Oc1cccc(C)c1)N(CC)CC	0.467 (inactive)
O=c1c2ccccc2nc(-c2ccco2)n1-c1ccc(Br)cn1	-0.192 (inactive)
CCOC(=O)C1SC2(C(F)(F)C(F)F)CC1(O)c1c(c(OC)c3occc3c1OC)O2 (stereo not given)	-2.3 (active)
COc1ccccc1N=C1SCCCN1C	0.926 (inactive)
COc1ccc(C(=O)CC2C(=O)N(C)C(=O)N(C)C2=O)cc1	-0.22 (inactive)
CCC/C(=N\O)c1c[nH]c2ccccc12	-0.0862 (inactive)
Fc1ccc(N2CCN(Cc3ccc4c(c3)OCO4)CC2)cc1	-2.36 (active)
CCc1nc2ccccc2c(=O)n1-c1cccc(OC)c1	-0.313 (inactive)
O=C1NC(=O)C(C/C=C/c2ccccc2)C(=O)N1	-0.333 (inactive)
